From the supplement of paper PMC9399229
Where a name gives a salt, the structure may show the parent alone. ± gives the standard deviation of the averaged measurements. The full ranking holds about 1,900 compounds; the median of “relative cell viability (CellTiter-Glo), compound alone” is about 1, and the lowest 2% start at about 0.16. What follows is part of a selection rich in the lowest values, with near analogues and random picks from the rest.

tested on: Hep3B; assay: relative cell viability (CellTiter-Glo), compound alone (fraction); higher = more viable cells (less growth inhibition); details: cabozantinib 0 µM; 4 days

SMILES	relative cell viability
CCn1cc(NC(=S)Nc2cc(Cl)ccc2OC)c(C(N)=O)n1	1.44 ± 0.14
C1=N/C2=N/c3ccc(OCCN4CCCC4)c(c3)COC/C=C/COCc3cccc(c3)C(=C1)N2 [Pacritinib (SB1518)]	0.1545 ± 0.0015
CN(C)c1cccc(-c2c3c(=O)n(-c4ccccc4Cl)[nH]c3cc(=O)n2C)c1	1.12 ± 0.1
O=C(NCCS(=O)(=O)c1ccc(C(F)(F)F)cn1)c1ccc(Cl)cc1	1.2 ± 0.049
C[C@@H](Oc1cc(-n2cnc3ccc(CN4CCN(C)CC4)cc32)sc1C(N)=O)c1ccccc1C(F)(F)F	0.668 ± 0.04
O=C1CCC[C@@H]2[C@H]3CCC[N+]4([O-])CCC[C@@H](CN12)[C@@H]34 (some centres not stated) [Oxymatrine]	1.09 ± 0.21
CC1CNc2c(cccc2S(=O)(=O)N[C@@H](CCCNC(=N)N)C(=O)N2CC[C@@H](C)C[C@@H]2C(=O)O)C1 (some centres not stated) [Argatroban]	1.02 ± 0.17
CO[C@H]1C[C@@H]2CC[C@@H](C)[C@@](O)(O2)C(=O)C(=O)N2CCCC[C@H]2C(=O)O[C@H]([C@H](C)C[C@@H]2CC[C@@H](OC(=O)C(C)(CO)CO)[C@H](OC)C2)CC(=O)[C@H](C)/C=C(\C)[C@@H](O)[C@@H](OC)C(=O)[C@H](C)C[C@H](C)/C=C/C=C/C=C/1C	1.04 ± 0.013
CCOC(=O)[C@H](CCc1ccccc1)N[C@H]1CCCN2CCC[C@@H](C(=O)O)N2C1=O [Cilazapril Monohydrate]	0.947 ± 0.13
CC(C)(C)C[C@@H]1N[C@@H](C(=O)N[C@H]2CC[C@H](O)CC2)[C@H](c2cccc(Cl)c2F)[C@]12C(=O)Nc1cc(Cl)ccc12	1.09 ± 0.025
O=C1c2c(O)ccc(O)c2C(=O)c2c(NCCNCCO)ccc(NCCNCCO)c21 [Mitoxantrone HCl]	0.0676 ± 0.0056
O=C1c2cccc(O)c2C(=O)c2c(O)cc(CO)cc21 [Aloe-emodin]	0.96 ± 0.11
O=C1c2c(O)ccc(O)c2C(=O)c2c(NCCNCCO)ccc(NCCNCCO)c21 [Mitoxantrone]	0.0757 ± 0.0097
Cc1ccc([N+](=O)[O-])cc1S(=O)(=O)N(C)/N=C/c1cnc2ccc(Br)cn12	0.139 ± 0.01
Nc1nc(NC2CC2)cc(-c2cccc(Cl)c2Cl)n1	1.162 ± 0.0077
NS(=O)(=O)NCCNc1nonc1/C(=N/O)Nc1ccc(F)c(Br)c1	1.24 ± 0.064
Fc1ccc2[nH]ccc2c1-c1nc(N2CCOCC2)c2sc(CN3CCN(CC4CC4)CC3)cc2n1	0.871 ± 0.011
Cn1cncc1[C@@](N)(c1ccc(Cl)cc1)c1ccc2c(c1)c(-c1cccc(Cl)c1)cc(=O)n2C [Tipifarnib]	0.995 ± 0.046
Cc1nc(-c2cn3c(n2)-c2ccc(-c4cnn(C(C)(C)C(N)=O)c4)cc2OCC3)n(C(C)C)n1	1.01 ± 0.032
c1ccc(NCc2ccc(CNc3ccccn3)cc2)nc1	1.09 ± 0.085
COc1cc([C@@H]2c3cc4c(cc3[C@@H](O[C@@H]3O[C@@H]5CO[C@@H](C)O[C@H]5[C@H](O)[C@H]3O)[C@H]3COC(=O)[C@H]23)OCO4)cc(OC)c1O [Etoposide]	1.22 ± 0.11
COc1cc([C@@H]2c3cc4c(cc3[C@@H](O[C@@H]3O[C@@H]5CO[C@@H](c6cccs6)O[C@H]5[C@H](O)[C@H]3O)[C@H]3COC(=O)[C@H]23)OCO4)cc(OC)c1O [Teniposide]	0.113 ± 0.0088
COc1cccc(C=NCCN=Cc2cccc(OC)c2[O-])c1[O-].[Cl-].[Mn+3]	1.04 ± 0.041
Nc1ccc(-c2ccc3ncc4ccc(=O)n(-c5cccc(C(F)(F)F)c5)c4c3c2)cn1 [Torin 2]	0.147 ± 0.014
COc1ccc(-c2ccc3ncc4c(c3c2)n(-c2ccc(N3CCNCC3)c(C(F)(F)F)c2)c(=O)n4C)cn1	0.202 ± 0.013
CN1C(=O)C(Cc2c[nH]c3ccccc23)NC1=S (configuration not stated) [Necrostatin-1]	1.154 ± 0.0058

SMILES	relative cell viability
CCn1c(N)c(C(=O)NC)c(=O)c2ccc(C#CC(C)(O)COC)nc21 (configuration not stated)	0.951 ± 0.15
Cc1ccc(-n2sc(=O)n(Cc3ccc(F)cc3)c2=O)cc1	1.03 ± 0.086
C=CC(=O)Nc1cc(Nc2nccc(-c3c[nH]c4ccccc34)n2)c(OC)cc1N(C)CCN(C)C	0.913 ± 0.049
O=C(NC[C@H](O)CN1CCc2ccccc2C1)c1cc(NC2COC2)ncn1	1.09 ± 0.029
Cn1c(Nc2ccc(C(F)(F)F)cc2)nc2cc(Oc3ccnc(-c4ncc(C(F)(F)F)[nH]4)c3)ccc21	0.9528 ± 0.0094
CN[C@@H](C)C(=O)N[C@H](C(=O)N1CCC[C@H]1C(=O)Nc1snnc1-c1ccccc1)C1CCCCC1	0.229 ± 0.13
CC[C@@H]1/C=C(\C)C[C@H](C)C[C@H](OC)[C@H]2O[C@@](O)(C(=O)C(=O)N3CCCC[C@H]3C(=O)O[C@H](/C(C)=C/[C@@H]3CC[C@@H](O)[C@H](OC)C3)[C@H](C)[C@@H](O)CC1=O)[C@H](C)C[C@@H]2OC [Ascomycin (FK520)]	1.16 ± 0.12
CN(NC(=O)CC(=O)NN(C)C(=S)c1ccccc1)C(=S)c1ccccc1 [Elesclomol (STA-4783)]	0.0115 ± 0.0045
O=C(O)c1ccccc1 [Benzoic Acid]	1.26 ± 0.07
O=C(O)CCNC(=O)c1ccccc1 [Betamipron]	0.9 ± 0.089
COc1cc(N2CCC(N3CCN(C)CC3)CC2)ccc1Nc1ncnc(Nc2ccccc2S(=O)(=O)C(C)C)n1	0.887 ± 0.056
Cc1cc(Nc2ccc(NC(=O)c3ccc(Nc4ccnc5ccccc45)cc3)cc2)nc(N)n1	0.227 ± 0.023
CN(C)CCCNC(=O)c1ccc(-c2cc(O)c3ncccc3c2)cc1	0.898 ± 0.27
Cc1ccc(NC(=O)C2(c3ccc4c(c3)OC(F)(F)O4)CC2)nc1-c1cccc(C(=O)O)c1 [VX-809 (Lumacaftor)]	0.144 ± 0.025
CC(C)(CO)c1cc2cc(NC(=O)C3(c4ccc5c(c4)OC(F)(F)O5)CC3)c(F)cc2n1C[C@@H](O)CO	1.14 ± 0.18
C[C@]1(c2nc3c(C(N)=O)cccc3[nH]2)CCCN1 [Veliparib (ABT-888)]	1.02 ± 0.44
CN1CCN(C2CCN(C(=O)Nc3cc(Oc4ccc(NC(=O)C5(C(=O)Nc6ccc(F)cc6)CC5)c(F)c4)ccn3)CC2)CC1 [Golvatinib (E7050)]	1.15 ± 0.079
COc1ccc(-c2cc(=O)c3c(O)cc(O)cc3o2)cc1O [Diosmetin]	1.35 ± 0.14
O=c1cc(CN2CCOCC2)occ1OCCCCCSc1ccnc2cc(C(F)(F)F)ccc12	1.29 ± 0.14
CC/C(=C(\c1ccccc1)c1ccc(OCCN(C)C)cc1)c1ccccc1 [Tamoxifen Citrate]	1.26 ± 0.064
CC/C(=C(\c1ccc(O)cc1)c1ccc(OCCNC)cc1)c1ccccc1 [Endoxifen HCl]	1.16 ± 0.081
CN(C)Cc1c(C(=O)NCCOc2ccc(C(=O)NO)cc2)oc2ccccc12	0.153 ± 0.054
O=C(Nc1c[nH]nc1-c1nc2ccc(CN3CCOCC3)cc2[nH]1)NC1CC1	0.3 ± 0.036
O=[N+]([O-])c1ccc2c(c1)S(=O)(=O)C=C2 [Stattic]	1.03 ± 0.043
N#Cc1cc(CN2CCC(Nc3ncnc4sc(Cl)cc34)CC2)ccc1F	1.42 ± 0.079
C[C@]12CC[C@@H]3c4ccc(OC(=O)c5ccccc5)cc4CC[C@H]3[C@@H]1CC[C@@H]2O [Estradiol Benzoate]	1.19 ± 0.14

SMILES	relative cell viability
COc1ccc(Cn2ccc3ccc(C(=O)NO)cc32)cc1	0.909 ± 0.14
CCN(CC)CCNC(=O)c1ccc(N)cc1 [Procainamide HCl]	0.954 ± 0.032
CCN(CC)Cc1ccc2cc(COC(=O)Nc3ccc(C(=O)NO)cc3)ccc2c1 [Givinostat (ITF2357)]	0.156 ± 0.0025
OCc1ccc(O[C@@H]2O[C@H](CO)[C@@H](O)[C@H](O)[C@H]2O)cc1 [Gastrodin]	1.354 ± 0.0026
CN(C)Cc1cccc(N/C(=C2\C(=O)Nc3cc(C(N)=O)ccc32)c2ccccc2)c1	0.7302 ± 0.0057
COC(=O)c1ccc2c(c1)NC(=O)/C2=C(\Nc1ccc(N(C)C(=O)CN2CCN(C)CC2)cc1)c1ccccc1 [Nintedanib (BIBF 1120)]	0.761 ± 0.038
CCS(=O)(=O)Nc1ccc2c(c1)/C(=C(/Nc1ccc(CN3CCCCC3)cc1)c1ccccc1)C(=O)N2 [Hesperadin]	0.112 ± 0.0022
CCCCN(Cc1ccc(C(=O)NO)cc1)C(=O)Nc1ccccc1 [Nexturastat A]	1.06 ± 0.17
CC(=O)Nc1ccc(C(=O)Nc2ccccc2N)cc1 [CI994 (Tacedinaline)]	1.17 ± 0.1
CC(C)[C@H](C(=O)Nc1ccc(C(=O)NO)cc1)c1ccccc1	0.138 ± 0.015
CCn1cc(-c2ccnc3[nH]c(-c4cccc(CN(C)C)c4)cc23)c(-c2ccc(NC(=O)N(C)C)cc2)n1	0.94 ± 0.099
COc1ccccc1-c1cc(Nc2cccc(CS(N)(=O)=O)c2)ncn1	1.11 ± 0.029
CN(C)C(=O)Nc1cccc(-c2ccc(N(C)C)cc2)c1 [Atglistatin]	1.37 ± 0.12
O=C(Nc1cc(C(F)(F)F)ccc1N1CCCCC1)c1ccncc1	1.07 ± 0.016
CC(C)n1nc(-c2ccc3oc(N)nc3c2)c2c(N)ncnc21	0.387 ± 0.022
CC1(C)CCC[C@]2(C)[C@H]3CC(=O)O[C@]3(C)CC[C@@H]12 [Sclareolide]	0.9838 ± 0.007
CS(=O)(=O)N1CCN(Cc2cc3nc(-c4cccc5[nH]ncc45)nc(N4CCOCC4)c3s2)CC1	1.17 ± 0.013
Cc1c(CN2CCN(C(=O)[C@H](C)O)CC2)sc2c(N3CCOCC3)nc(-c3cnc(N)nc3)nc12	0.546 ± 0.022
COc1ccc(-c2nc(N3CCOCC3)c3sc(CN(C)c4ncc(C(=O)NO)cn4)cc3n2)cn1	0.132 ± 0.013
Cc1c(Cc2ccc3ccccc3n2)c2cc(F)ccc2n1CC(=O)O	1.08 ± 0.055
CN1C(C(=O)Nc2ccccn2)=C(O)c2sccc2S1(=O)=O [Tenoxicam]	1 ± 0.051
O=C(COc1ccc(C(=O)c2ccccc2)cc1)NC1CCN(Cc2ccccc2)CC1 [AdipoRon]	0.881 ± 0.096
CN1CCN(c2ccc3nc(-c4c(N)c5c(F)cccc5[nH]c4=O)[nH]c3c2)CC1 [Dovitinib (TKI-258) Dilactic Acid]	0.6208 ± 0.0046
CN1CCN(c2ccc3nc(-c4c(N)c5c(F)cccc5[nH]c4=O)[nH]c3c2)CC1 [Dovitinib (TKI-258, CHIR-258)]	0.85 ± 0.018
CN1CCN(c2ccc3nc(-c4c(N)c5c(F)cccc5[nH]c4=O)[nH]c3c2)CC1 [Dovitinib (TKI258) Lactate]	0.67 ± 0.011
